FLuc inh: Photinus pyralis luciferase inhibition. P08659. purified P. pyralis luciferase, luminescence, biochemical. Potency, µM (doses to about 115 µM), most hits filed as inhibitors. actives 2.5% (n = 76,000). AID 1347043; further: nearly all actives have a fitted effect of over 65% in size
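Luminescence read by CCD imaging after purified firefly luciferase (10nM final) was added to substrate buffer holding 10uM D-luciferin and 10uM ATP, pH 7.5, pre-dosed with compound.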
HEK cytotox: HEK 293 cell cytotoxicity | Potency, µM (doses to about 115 µM), for the others: at the highest dose activity change, negative = cytotoxicity, hits mostly inhibitors | AID 1345083 | HEK 293 viability, ATP luminescence (CellTiter-Glo), 48-72 h | actives 6.6% (n = 94,000); further: nearly all actives have a fitted effect of over 60% in size
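Read-out: CellTiter-Glo ATP luminescence. Cells: HEK 293, 250 cells/well. Exposure: 48 or 72 hr, 37 degree Celsius.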
hNpr1 antagonist: blocks ANP-stimulated signaling of human Npr1 receptor; P16066; HEK293 hNpr1 GloSensor cGMP, ANP-stimulated luminescence; Potency, µM (series often up to 46.3 µM), for the others: at the highest dose activity change, negative = inhibition, usual class: inhibitors; actives 1.6% (n = 76,000); calls by dose curve; further: nearly all actives have a fitted effect of over 60% in size
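Compound pre-incubated 30 min at room temperature on GloSensor-loaded HEK293 cells stably carrying hNpr1 and the pGS-40F cGMP biosensor. Stimulation uses hNppA at 0.1 nM final; luminescence is taken at baseline and 20 min post-agonist.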
3T3 cytotox: NIH 3T3 cell cytotoxicity; NIH 3T3 viability, CellTiter-Glo ATP luminescence, 48-72 h; actives 4.3% (n = 94,000); Potency, µM (series often up to 96.7 µM), inactives show top-dose activity change, negative = cytotoxicity, most hits filed as inhibitors; further: nearly all actives have a fitted effect of over 55% in size
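ATP-dependent luminescence (CellTiter-Glo) served as the viability signal for NIH 3T3 cells treated with compound for 48 or 72 hr at 37 °C.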
GPT2 inhibitor: blocks human glutamate pyruvate transaminase 2; Q8TD30; Recombinant GPT2, coupled pyruvate oxidase/HRP Amplex Red fluorescence; Potency, µM (highest dose often 57.7 µM), inactives show at the highest dose activity change, negative = inhibition, most hits filed as inhibitors; actives 0.25% (n = 100,000); AID 1671188; further: nearly all actives have a fitted effect of over 60% in size
Target sequence (Q8TD30 whole entry, looked up): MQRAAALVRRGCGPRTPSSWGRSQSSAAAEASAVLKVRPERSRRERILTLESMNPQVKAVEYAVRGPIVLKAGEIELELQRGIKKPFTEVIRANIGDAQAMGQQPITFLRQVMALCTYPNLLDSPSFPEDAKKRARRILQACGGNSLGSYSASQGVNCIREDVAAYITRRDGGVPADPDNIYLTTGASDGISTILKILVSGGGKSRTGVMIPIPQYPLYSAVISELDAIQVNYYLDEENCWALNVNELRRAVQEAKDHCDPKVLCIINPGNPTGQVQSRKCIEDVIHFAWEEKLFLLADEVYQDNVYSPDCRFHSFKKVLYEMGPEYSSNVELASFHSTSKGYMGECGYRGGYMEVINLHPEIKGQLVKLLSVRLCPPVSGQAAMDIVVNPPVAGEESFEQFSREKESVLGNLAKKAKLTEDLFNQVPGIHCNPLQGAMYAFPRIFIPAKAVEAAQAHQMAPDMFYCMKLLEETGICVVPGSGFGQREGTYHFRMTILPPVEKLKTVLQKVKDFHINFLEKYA
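GPT2 10ng/uL, a-KG 250uM, L-Ala 2mM, HEPES pH7.5 + 0.0001% Tween; 30 min RT. Then Amplex mix (PO/HRP/ThPP), 30 min RT dark, fluorescence. AOA 50uM used as positive control.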
The depositor's hits bear a star; [ ] = another dose, or the depositor's remark. Only some compounds are listed: those with a hit (about 10% of all), similar ones and a draw of the others. Unless noted, the call rests on the fitted dose curve; in most records, active means well fitted curve in the direction sought with a large enough effect; inconclusive means small, poorly fitted or top-dose-only effect, or another doubt; inactive means no such curve, though single readings can be large; an effect the other way counts as inactive or inconclusive. On the % scale 0 is the no-effect control and ±100 the full control effect; potency means the concentration at half of the fitted maximal effect.

Screening Cc1c(-c2ccccc2F)[nH]c2ccc(CNS(=O)(=O)C3CC3)cc12 returned FLuc inh inconclusive, HEK cytotox 35.5µM*, hNpr1 antagonist inconclusive, 3T3 cytotox inconclusive and GPT2 inhibitor inconclusive.
For Cc1ccc(Nc2ccnc(N3CCCC(C(=O)NCCCc4ccccc4)C3)n2)cc1 (centres undefined) the results were HEK cytotox 5.01µM*, 3T3 cytotox inconclusive and GPT2 inhibitor inactive.
O=C(NCc1ccc(F)cc1)C1CCCCN1Cc1ccc(-c2ccsc2)cc1 (centres undefined) was read as HEK cytotox 39.8µM*, 3T3 cytotox inconclusive and GPT2 inhibitor inconclusive.
For O=c1cc(-c2ccccn2)oc2c(-c3ccc(CO)cc3)nccc12 the results were FLuc inh inactive, HEK cytotox inconclusive, hNpr1 antagonist -11.7%[70.6 µM], 3T3 cytotox inconclusive and GPT2 inhibitor -27.4%[88.5 µM].
For COCC1CCN(S(=O)(=O)N2CCCCC2CCc2ccccc2)CC1 (centres undefined) the results were FLuc inh inactive, HEK cytotox 44.7µM*, hNpr1 antagonist -22.2%, 3T3 cytotox inconclusive and GPT2 inhibitor -13.7%.
Cc1ccc(-c2noc([C@@H]3Cc4nc[nH]c4CN3Cc3ccc(N(C)C)cc3)n2)cc1 was read as FLuc inh inconclusive, HEK cytotox 89.1µM*, hNpr1 antagonist inconclusive, 3T3 cytotox 100µM* and GPT2 inhibitor -5.8%[88.5 µM].
`O=C(Nc1cccc(C(F)(F)F)c1)c1cnc2c(c1)N(Cc1ccccc1)CCC2` gave FLuc inh inactive, HEK cytotox 63.1µM*, hNpr1 antagonist -30.3%[70.6 µM], 3T3 cytotox 31.6µM* and GPT2 inhibitor -7.5%[88.5 µM].
For COCCN(C)C[C@H]1C[C@H](CO)CN(C(=O)c2ccc(Cl)c(F)c2)C1 the results were FLuc inh inactive, HEK cytotox -6.2%, hNpr1 antagonist 0.2%, 3T3 cytotox -26.0% and GPT2 inhibitor inactive.
`O=[S+]([O-])(NCC1CN(Cc2ccc3[nH]ccc3c2)CC12CN(c1ccccc1)C2)c1ccccc1` (centres undefined) gave FLuc inh inactive, HEK cytotox 22.4µM*, hNpr1 antagonist 2.8%, 3T3 cytotox 22.4µM* and GPT2 inhibitor inconclusive.
Screening COc1ccc(CNC(=O)N2CCC3(CC2)CC(N(C)Cc2ccccc2)CCO3)cc1 (centres undefined) returned FLuc inh inactive, HEK cytotox 1.1%, hNpr1 antagonist -0.8%, 3T3 cytotox 1.5% and GPT2 inhibitor -1.3%.
Screening CN1CCN(C(=O)C2CCCCc3nnc(-c4ccccc4)n32)CC1 (centres undefined) returned HEK cytotox 0.4%, 3T3 cytotox -8.6% and GPT2 inhibitor inactive.
Oc1ccc(CCC2CCCCN2Cc2nc(Cc3cccc(F)c3)no2)cc1 (centres undefined) was read as FLuc inh inactive, HEK cytotox 22.4µM*, hNpr1 antagonist -7.2%, 3T3 cytotox inconclusive and GPT2 inhibitor 0.5%.
Screening CN(C)C(=O)[C@H](O)[C@H](Cc1ccccc1)NC(=O)c1cc2cc(Cl)ccc2[nH]1 returned GPT2 inhibitor -0.4%.
`Cc1cccc(C)c1NC(=O)CN1C(=O)NC2(CCC(C)CC2)C1=O` (centres undefined) gave FLuc inh inactive, HEK cytotox -2.3%, hNpr1 antagonist 0.7%, 3T3 cytotox inactive and GPT2 inhibitor -7.0%.
CCn1c2c(c(=O)n1-c1ccccc1)CCN(C(=O)C1CCC1)C2 was read as FLuc inh inactive, HEK cytotox -7.7%[172 µM], hNpr1 antagonist -21.7%[70.6 µM], 3T3 cytotox inconclusive and GPT2 inhibitor -3.5%[88.5 µM].
For O=C(NCc1cccc(F)c1)C1CCCN(c2nccc(Nc3ccccc3F)n2)C1 (centres undefined) the results were HEK cytotox inconclusive, 3T3 cytotox 28.2µM* and GPT2 inhibitor -13.5%.
For CCc1noc(-c2cn(C3CCN(C(=O)c4cc(Cl)ccc4OC)C3)nn2)n1 (centres undefined) the results were FLuc inh inactive, HEK cytotox inconclusive, hNpr1 antagonist -11.2%, 3T3 cytotox inconclusive and GPT2 inhibitor -24.3%.
CN1CC2(CCN(C(=O)C3CCCN3C3CCNCC3)CC2)OC1=O (centres undefined) was read as FLuc inh inactive, HEK cytotox 0.6%, hNpr1 antagonist 2.0%, 3T3 cytotox inactive and GPT2 inhibitor -11.1%.
For O=C(NC1CCN(Cc2cccc(-c3ccc(F)cc3F)c2)CC1)C1CCCC1 the results were HEK cytotox -17.3% and 3T3 cytotox -19.3%.
For CCS(=O)(=O)N1CC(F)(F)C[C@H]1c1nc(CCOC)no1 the results were FLuc inh inactive, HEK cytotox -11.0%, hNpr1 antagonist 4.5%, 3T3 cytotox -2.7% and GPT2 inhibitor inconclusive.
For CCn1nccc1C(=O)N1CCC(c2noc(COc3ccc(F)cc3)n2)C1 (centres undefined) the results were FLuc inh inactive, HEK cytotox 44.7µM*, hNpr1 antagonist -27.8%, 3T3 cytotox inconclusive and GPT2 inhibitor -15.8%.
`CC(C)[C@@H]1C[C@@H]2C[C@@H](NCc3ccccc3)C[C@]2(c2ccccc2)CO1` gave HEK cytotox 79.4µM* and 3T3 cytotox inconclusive.
Screening CNC(=O)CCn1ncc2cc(OCc3ccccc3-c3ccccc3OC)ccc21 returned FLuc inh 39.8µM*, HEK cytotox inconclusive, hNpr1 antagonist -14.6%[70.6 µM], 3T3 cytotox 89.1µM* and GPT2 inhibitor -27.6%[88.5 µM].
Screening COc1cccc(-c2noc(CCCc3nc(C4CCOC4)no3)n2)c1 (centres undefined) returned FLuc inh inactive, HEK cytotox -2.2%, hNpr1 antagonist -3.4%, 3T3 cytotox -23.2% and GPT2 inhibitor inactive.
`CCNC(=O)N[C@H]1CO[C@H]2[C@@H]1OC[C@@H]2Nc1nccc(-c2ccc(OC)cc2)n1` gave FLuc inh inactive, HEK cytotox inconclusive, hNpr1 antagonist 0.6%[70.6 µM], 3T3 cytotox inconclusive and GPT2 inhibitor inactive.
Screening Cc1cc(C)c2[nH]c(C(=O)N3CCCC3c3nc4ccccc4[nH]3)c(C)c2c1 (centres undefined) returned FLuc inh inactive, HEK cytotox inconclusive, hNpr1 antagonist -0.5%, 3T3 cytotox inconclusive and GPT2 inhibitor -3.9%.
Screening C[C@@H]1CN(C(=O)CN2CCN(c3ncccn3)CC2)C[C@@]1(O)C1CCC1 returned FLuc inh inactive, HEK cytotox 3.9%, hNpr1 antagonist 6.0%, 3T3 cytotox inactive and GPT2 inhibitor -4.4%.
For COCc1cc(C[C@@H]2C[C@H](NCC3CC3)C2(C)C)no1 the results were FLuc inh inactive, HEK cytotox 0.4%[230 µM], hNpr1 antagonist 3.7%[70.6 µM], 3T3 cytotox -1.2%[174 µM] and GPT2 inhibitor 4.1%[88.5 µM].
Screening COc1ccc(CNC(=O)C2CCCN(c3nccc(Nc4ccc(C)cc4)n3)C2)cc1 (centres undefined) returned HEK cytotox 10µM*, 3T3 cytotox inconclusive and GPT2 inhibitor inactive.

High-throughput results as filed in PubChem.
